# Experimental data taken from the supplement of paper PMC8728848.
# About 410 targets per protein were measured; listed, in parts, are those with the strongest signals and a random draw of the rest.
# Key:
# Assay in all cases: glycan array binding signal (z-score within array); higher = stronger binding
# Details in all cases: glycan notation: IUPAC condensed, linker removed
# Fuc(a1-2)Gal = target: Fuc(a1-2)Gal
# Method in brief: (§1)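 The binding signal is a Z-score computed within each array. Data were drawn from 3228 arrays in the Consortium for Functional Glycomics database, restricted to those with a known protein sequence. Scores were averaged over arrays of the same protein sequence at different concentrations or buffers, and over linkers, and negative values can be taken as non-binding.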
# [1] = target: Fuc(a1-2)Gal(b1-3)GlcNAc(b1-2)Man(a1-3)[Fuc(a1-2)Gal(b1-3)GlcNAc(b1-2)Man(a1-6)]Man(b1-4)GlcNAc(b1-4)GlcNAc
# Method in brief: as §1
# [2] = target: Fuc(a1-2)Gal(b1-3)GlcNAc(b1-3)[Gal(b1-4)GlcNAc(b1-6)]Gal(b1-4)Glc
# Method in brief: as §1
# [3] = target: Fuc(a1-2)Gal(b1-4)Fuc(a1-3)]GlcNAc(b1-2)Man(a1-3)[Fuc(a1-2)Gal(b1-4)[Fuc(a1-3)]GlcNAc(b1-2)Man(a1-6)]Man(b1-4)GlcNAc(b1-4)GlcNAc
# Method in brief: as §1
# Fuc(a1-2)Gal(b1-4)GlcNAc = target: Fuc(a1-2)Gal(b1-4)GlcNAc
# Method in brief: as §1
# Fuc(a1-2)[Gal(a1-3)]Gal = target: Fuc(a1-2)[Gal(a1-3)]Gal
# Method in brief: as §1
# [4] = target: Fuc(a1-2)[Gal(a1-3)]Gal(b1-4)GlcNAc(b1-2)Man
# Method in brief: as §1
# [5] = target: Fuc(a1-2)[GalNAc(a1-3)]Gal(b1-3)GlcNAc(b1-3)GalNAc
# Method in brief: as §1
# [6] = target: Fuc(a1-2)[GalNAc(a1-3)]Gal(b1-4)GlcNAc(b1-6)GalNAc
# Method in brief: as §1
# [7] = target: Fuc(a1-2)[GalNAc(a1-3)]Gal(b1-4)[Fuc(a1-3)]GlcNAc
# Method in brief: as §1
# [8] = target: Fuc(a1-2)[GalNAc(a1-3)]Gal(b1-4)[Fuc(a1-3)]GlcNAc(b1-3)GalNAc
# Method in brief: as §1
# [9] = target: Fuc(a1-3)[Gal(b1-4)]GlcNAc(b1-2)Man
# Method in brief: as §1
# [10] = target: Gal(a1-3)Gal(b1-4)[Fuc(a1-3)]GlcNAc(b1-2)Man(a1-3)[Gal(a1-3)Gal(b1-4)[Fuc(a1-3)]GlcNAc(b1-2)Man(a1-6)]Man(b1-4)GlcNAc(b1-4)GlcNAc
# Method in brief: as §1
# [11] = target: Gal(a1-4)Gal(b1-3)GlcNAc(b1-2)Man(a1-3)[Gal(a1-4)Gal(b1-3)GlcNAc(b1-2)Man(a1-6)]Man(b1-4)GlcNAc(b1-4)GlcNAc
# Method in brief: as §1
# Gal(b1-2)Gal = target: Gal(b1-2)Gal
# Method in brief: as §1
# Gal(b1-3)GalNAc = target: Gal(b1-3)GalNAc
# Method in brief: as §1
# [12] = target: Gal(b1-3)GlcNAc(b1-3)GalNAc
# Method in brief: as §1
# [13] = target: Gal(b1-3)[Neu5Ac(b2-6)]GalNAc
# Method in brief: as §1
# [14] = target: Gal(b1-4)GalNAc(a1-3)[Fuc(a1-2)]Gal(b1-4)GlcNAc
# Method in brief: as §1
# Gal(b1-4)Glc6S = target: Gal(b1-4)Glc6S
# Method in brief: as §1
# [15] = target: Gal(b1-4)GlcNAc(b1-2)Man(a1-6)[GlcNAc(b1-2)Man(a1-3)]Man(b1-4)GlcNAc(b1-4)GlcNAc
# Method in brief: as §1
# [16] = target: Gal(b1-4)GlcNAc(b1-2)[Gal(b1-4)GlcNAc(b1-6)]Man(a1-6)[Gal(b1-4)GlcNAc(b1-2)Man(a1-3)]Man(b1-4)GlcNAc(b1-4)GlcNAc
# Method in brief: as §1
# [17] = target: Gal(b1-4)GlcNAc(b1-3)Gal(b1-4)GlcNAc(b1-2)Man(a1-3)[Gal(b1-4)GlcNAc(b1-3)Gal(b1-4)GlcNAc(b1-2)Man(a1-6)]Man(b1-4)GlcNAc(b1-4)GlcNAc
# Method in brief: as §1
# [18] = target: Gal(b1-4)GlcNAc(b1-3)Gal(b1-4)GlcNAc(b1-2)[Gal(b1-4)GlcNAc(b1-3)Gal(b1-4)GlcNAc(b1-6)]Man(a1-6)[Gal(b1-4)GlcNAc(b1-3)Gal(b1-4)GlcNAc(b1-2)Man(a1-3)]Man(b1-4)GlcNAc(b1-4)GlcNAc
# Method in brief: as §1
# [19] = target: Gal(b1-4)GlcNAc(b1-3)Gal(b1-4)GlcNAc(b1-3)Gal(b1-4)GlcNAc(b1-2)Man(a1-3)[Gal(b1-4)GlcNAc(b1-3)Gal(b1-4)GlcNAc(b1-3)Gal(b1-4)GlcNAc(b1-2)Man(a1-6)]Man(b1-4)GlcNAc(b1-4)[Fuc(a1-6)]GlcNAc
# Method in brief: as §1
# [20] = target: Gal(b1-4)GlcNAc(b1-3)Gal(b1-4)GlcNAc(b1-3)Gal(b1-4)GlcNAc(b1-3)Gal(b1-4)GlcNAc(b1-2)[Gal(b1-4)GlcNAc(b1-3)Gal(b1-4)GlcNAc(b1-3)Gal(b1-4)GlcNAc(b1-3)Gal(b1-4)GlcNAc(b1-6)]Man(a1-6)[Gal(b1-4)GlcNAc(b1-3)Gal(b1-4)GlcNAc(b1-3)Gal(b1-4)GlcNAc(b1-3)Gal(b1-4)GlcNAc(b1-2)Man(a1-3)]Man(b1-4)GlcNAc(b1-4)[Fuc(a1-6)]GlcNAc
# Method in brief: as §1
# [21] = target: Gal(b1-4)GlcNAc(b1-3)Gal(b1-4)GlcNAc(b1-3)[Gal(b1-4)GlcNAc(b1-3)Gal(b1-4)GlcNAc(b1-6)]GalNAc
# Method in brief: as §1
# [22] = target: Gal(b1-4)GlcNAc(b1-6)GalNAc
# Method in brief: as §1
# [23] = target: Gal(b1-4)GlcNAc(b1-6)[Gal(b1-3)]GalNAc
# Method in brief: as §1
# [24] = target: Gal3S(b1-4)[Fuc(a1-3)]GlcNAc6S
# Method in brief: as §1
# Gal6S(b1-4)GlcNAc = target: Gal6S(b1-4)GlcNAc
# Method in brief: as §1
# GalNAc(a1-3)Gal = target: GalNAc(a1-3)Gal
# Method in brief: as §1
binder,measurement,setting,value
Epa19 (Candida glabrata) (protein) MGSSHHHHHHSSGLVPRGSHMASSKDPTRFPIGCSPQVLKTQPGLAVKLYSYGHPVPGCSYITYQYPDFPRSGYKKERKLADITGVNGKIDIDLKPNDPCRVLTGHLPSNYNYPDTLTYTNFTMILYGYFQPKVTGYHTFNLEADDLLFMNLGAGNAFDCCKAESTLDNFGNYQSYSLWGSDYAKANITVFLVSGVYYPIRLFYVNRDNNAVIDFSFTTEFDKEKVHDFTSYFFSASDGEQCPGSV,glycan array binding signal (z-score),Fuc(a1-2)Gal,-0.231
same,glycan array binding signal (z-score),[1],0.072
same,glycan array binding signal (z-score),[2],-0.333
same,glycan array binding signal (z-score),[3],2.57
same,glycan array binding signal (z-score),Fuc(a1-2)Gal(b1-4)GlcNAc,-0.459
same,glycan array binding signal (z-score),Fuc(a1-2)[Gal(a1-3)]Gal,-0.947
same,glycan array binding signal (z-score),[4],0.045
same,glycan array binding signal (z-score),[5],2.07
same,glycan array binding signal (z-score),[6],0.209
same,glycan array binding signal (z-score),[7],-0.301
same,glycan array binding signal (z-score),[8],1.08
same,glycan array binding signal (z-score),[9],-0.217
same,glycan array binding signal (z-score),[10],2.47
same,glycan array binding signal (z-score),[11],-0.21
same,glycan array binding signal (z-score),Gal(b1-2)Gal,-0.099
same,glycan array binding signal (z-score),Gal(b1-3)GalNAc,-0.306
same,glycan array binding signal (z-score),[12],-0.204
same,glycan array binding signal (z-score),[13],2.39
same,glycan array binding signal (z-score),[14],-0.193
same,glycan array binding signal (z-score),Gal(b1-4)Glc6S,2.4
same,glycan array binding signal (z-score),[15],0.102
same,glycan array binding signal (z-score),[16],-1.26
same,glycan array binding signal (z-score),[17],2.29
same,glycan array binding signal (z-score),[18],0.736
same,glycan array binding signal (z-score),[19],0.256
same,glycan array binding signal (z-score),[20],0.024
same,glycan array binding signal (z-score),[21],1.4
same,glycan array binding signal (z-score),[22],-0.146
same,glycan array binding signal (z-score),[23],0.35
same,glycan array binding signal (z-score),[24],0.49
same,glycan array binding signal (z-score),Gal6S(b1-4)GlcNAc,-0.372
same,glycan array binding signal (z-score),GalNAc(a1-3)Gal,-0.246
